Measurements published in PubChem BioAssay (NCI).
This is part of a sample that, as a whole, favours compounds with a hit. Of some 79,000 tested, about 15% had one in any assay. Calls of active or inactive are those of the source. Rule as the data show it: active = growth inhibition above about 70%; inactive = the rest.

Key:
[1] = NCI Yeast Anticancer Drug Screen. Data for the rad52 strain (AID 147);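 also: 0% = growth of vehicle-treated control cultures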; settings: S. cerevisiae rad52 mutant growth inhibition, hits give high values
Summary of the method: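 Inhibition of yeast growth, referenced to vehicle controls, was the measured output for a strain with defective DNA damage repair.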

[2] = NCI Yeast Anticancer Drug Screen. Data for the wt1 strain (AID 149);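 also: 0% = growth of vehicle-treated wt1 cultures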; settings: S. cerevisiae wt1 strain (SPY 50644) growth inhibition, hits give high values
Summary of the method: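 Measured: growth of wt1 yeast under compound versus vehicle treatment, reported as inhibition.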

[3] = NCI Yeast Anticancer Drug Screen. Data for the rad50EPP+ strain (AID 151);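 also: 0% = growth of vehicle-treated control cultures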; settings: S. cerevisiae rad50 mutant strain, hits give high values
Summary of the method: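 Genetically defined yeast (rad50EPP+, DNA damage repair alteration) is grown with compound, and inhibition of growth is expressed relative to vehicle-treated controls.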

[4] = NCI Yeast Anticancer Drug Screen. Data for the mgt1 strain (AID 153); settings: S. cerevisiae mgt1 mutant growth inhibition, hits give high values
Summary of the method: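 In the mgt1 strain, test compounds were added and growth inhibition was determined relative to vehicle-treated controls.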

[5] = NCI Yeast Anticancer Drug Screen. Data for the rad50 strain (AID 155);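 also: 0% = growth of vehicle-only cultures of the same strain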; settings: S. cerevisiae rad50 strain growth inhibition, hits give high values
Summary of the method: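 Growth of the mutant yeast was measured after compound exposure and referenced to vehicle-treated cultures.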

[6] = NCI Yeast Anticancer Drug Screen. Data for the mec2-1 strain (AID 157); settings: S. cerevisiae mec2-1 strain, hits give high values
Summary of the method: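 Each compound was tested on mec2-1 yeast, a strain altered in DNA damage repair or cell cycle control. Growth inhibition is reported relative to vehicle.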

[7] = NCI Yeast Anticancer Drug Screen. Data for the rad14 strain (AID 159);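 also: 0% = growth of vehicle-treated control cultures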; settings: S. cerevisiae rad14 strain growth inhibition, hits give high values
Summary of the method: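 Here, inhibition of yeast growth was measured after compound exposure, using a strain with a genetic defect in DNA damage repair and vehicle-treated cultures as the reference.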

[8] = NCI Yeast Anticancer Drug Screen. Data for the sgs1 mgt1 strain (AID 161);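 also: 0% = growth of cultures given vehicle only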; settings: S. cerevisiae sgs1 mgt1 strain, hits give high values
Summary of the method: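 Test agents were incubated with a DNA-repair-mutant yeast strain. Growth was then read and compared against vehicle-treated controls.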

[9] = NCI Yeast Anticancer Drug Screen. Data for the CLN2oe strain (AID 163);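 also: 0% = growth of vehicle-only control cultures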; settings: S. cerevisiae CLN2oe strain, hits give high values
Summary of the method: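 First, the altered yeast strain was treated with each compound; second, its growth was measured; finally, inhibition was derived by comparison with vehicle controls.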

[10] = NCI Yeast Anticancer Drug Screen. Data for the cln2 rad14 strain (AID 165);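 also: 0% = growth equal to vehicle treated cultures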; settings: S. cerevisiae cln2 rad14 strain, hits give high values
Summary of the method: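 Test compounds were added to cln2 rad14 yeast cultures; inhibition of growth was then determined by comparison with vehicle treatment.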

[11] = NCI Yeast Anticancer Drug Screen. Data for the bub3 strain (AID 167); settings: S. cerevisiae bub3 mutant strain, hits give high values
Summary of the method: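 Whole-cell yeast assay. The mutant strain was incubated with compounds, and growth inhibition was determined by comparison with vehicle-treated cells.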

[12] = NCI Yeast Anticancer Drug Screen. Data for the mlh1 strain (AID 171);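 also: 0% = growth of vehicle-treated control cultures of the same strain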; settings: S. cerevisiae mlh1 strain growth inhibition, hits give high values
Summary of the method: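 Inhibition values reflect reduced yeast growth in the presence of compound, referenced to vehicle controls, using a strain chosen for its alteration in DNA repair or cell cycle control.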

[13] = NCI Yeast Anticancer Drug Screen. Data for the sgs1 strain (AID 173);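 also: 0% = growth of vehicle-only control cultures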; settings: S. cerevisiae sgs1 mutant, hits give high values
Summary of the method: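 Vehicle-treated cultures served as reference for growth inhibition of a yeast strain altered in DNA damage repair or cell cycle control after compound exposure.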

[14] = NCI Yeast Anticancer Drug Screen. Data for the mlh1 rad18 strain (AID 175); settings: S. cerevisiae mlh1 rad18 strain growth inhibition, hits give high values
Summary of the method: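 Inhibition values reflect reduced growth of mutant yeast versus vehicle-treated controls following compound exposure; the mutations affect DNA damage repair.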

[15] = NCI Yeast Anticancer Drug Screen. Data for the rad18 strain (AID 177); settings: S. cerevisiae rad18 mutant growth inhibition, hits give high values
Summary of the method: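 Steps: expose repair-mutant yeast to compound; measure growth; express as inhibition relative to vehicle control.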

[16] = at 5.0 µM (retest, dose inferred, filed as 0.5)
[17] = at 50.0 µM (retest, dose inferred, filed as 5.0)

Measured: growth inhibition

COc1cc(C2c3cc4c(cc3OC(OC(C)=O)C2C)OCO4)cc(OC)c1OC (stereo unspecified)
inactive: [1]; at 1.2 µM -1% | [1]; at 3.7 µM -2% | [1]; at 11.0 µM -2% | [1]; at 33.0 µM -5% | [2]; at 1.2 µM -2% | [2]; at 3.7 µM -3% | [2]; at 11.0 µM -5% | [2]; at 33.0 µM -11% | [2]; at 100.0 µM 56% | [3]; at 1.2 µM -3% | [3]; at 3.7 µM -1% | [3]; at 11.0 µM 1% | [3]; at 33.0 µM -1% | [3]; at 100.0 µM 5% | [4]; at 1.2 µM -2% | [4]; at 3.7 µM -1% | [4]; at 11.0 µM -10% | [4]; at 33.0 µM -12% | [4]; at 100.0 µM 43% | [5]; at 1.2 µM -1% | [5]; at 3.7 µM -1% | [5]; [16] 1% | [5]; at 11.0 µM -5% | [5]; at 33.0 µM -5% | [5]; [17] 49% | [5]; at 50.0 µM -0.3% | [6]; at 1.2 µM -6% | [6]; at 3.7 µM 0% | [6]; [16] -4% | [6]; at 11.0 µM -1% | [6]; at 33.0 µM -5% | [6]; [17] 5% | [6]; at 50.0 µM 2.6% | [6]; at 100.0 µM 56% | [7]; at 1.2 µM -3% | [7]; at 3.7 µM -4% | [7]; at 11.0 µM -11% | [7]; at 33.0 µM -10% | [7]; at 100.0 µM 52% | [8]; [16] -8% | [8]; [17] 29% | [8]; at 50.0 µM -4.55% | [9]; at 1.2 µM -7% | [9]; at 3.7 µM -7% | [9]; at 11.0 µM -18% | [9]; at 33.0 µM -13% | [10]; [16] -14% | [10]; [17] 3% | [10]; at 50.0 µM -13.1% | [11]; at 1.2 µM 5% | [11]; at 3.7 µM 5% | [11]; [16] 17% | [11]; at 11.0 µM 22% | [11]; at 33.0 µM 38% | [11]; [17] 58% | [11]; at 50.0 µM 35.6% | [12]; at 1.2 µM -2% | [12]; at 3.7 µM -5% | [12]; at 11.0 µM -2% | [12]; at 33.0 µM -7% | [12]; at 100.0 µM 69% | [13]; at 1.2 µM -3% | [13]; at 3.7 µM -2% | [13]; at 11.0 µM -3% | [13]; at 33.0 µM -3% | [14]; [16] -4% | [14]; [17] 23% | [14]; at 50.0 µM -2.5% | [15]; at 1.2 µM -3% | [15]; at 3.7 µM -4% | [15]; at 11.0 µM 1% | [15]; at 33.0 µM 5%
active: [1]; at 100.0 µM 82% | [5]; at 100.0 µM 77% | [9]; at 100.0 µM 72% | [11]; at 100.0 µM 89% | [13]; at 100.0 µM 79% | [15]; at 100.0 µM 85%

CCCCOCn1c(=O)[nH]c(=O)c2cc(Br)ccc21
inactive: [1]; at 1.2 µM -35% | [1]; at 3.7 µM -45% | [1]; at 11.0 µM -30% | [1]; at 33.0 µM -6% | [1]; at 100.0 µM -10% | [2]; at 1.2 µM -37% | [2]; at 3.7 µM -18% | [2]; at 11.0 µM -58% | [2]; at 33.0 µM -44% | [2]; at 100.0 µM -39% | [3]; at 1.2 µM -59% | [3]; at 3.7 µM -71% | [3]; at 11.0 µM -50% | [3]; at 33.0 µM -61% | [3]; at 100.0 µM -92% | [4]; at 1.2 µM -52% | [4]; at 3.7 µM -36% | [4]; at 11.0 µM -47% | [4]; at 33.0 µM -32% | [4]; at 100.0 µM -32% | [5]; at 1.2 µM -35% | [5]; at 3.7 µM -26% | [5]; [16] 21% | [5]; at 11.0 µM -10% | [5]; at 33.0 µM -24% | [5]; [17] 22% | [5]; at 50.0 µM 18.7% | [5]; at 100.0 µM -15% | [6]; at 1.2 µM -1% | [6]; at 3.7 µM 6% | [6]; [16] 14% | [6]; at 11.0 µM 2% | [6]; at 33.0 µM 11% | [6]; [17] 11% | [6]; at 50.0 µM 4.05% | [6]; at 100.0 µM -5% | [7]; at 1.2 µM -22% | [7]; at 3.7 µM -50% | [7]; at 11.0 µM -39% | [7]; at 33.0 µM -35% | [7]; at 100.0 µM -42% | [8]; [16] 59% | [9]; at 1.2 µM -20% | [9]; at 3.7 µM -11% | [9]; at 11.0 µM -38% | [9]; at 33.0 µM -21% | [9]; at 100.0 µM -29% | [10]; [16] 32% | [10]; at 50.0 µM 17.8% | [11]; at 1.2 µM -46% | [11]; at 3.7 µM -36% | [11]; [16] 23% | [11]; at 11.0 µM -35% | [11]; at 33.0 µM -39% | [11]; at 100.0 µM -33% | [12]; at 1.2 µM -48% | [12]; at 3.7 µM -48% | [12]; at 11.0 µM -41% | [12]; at 33.0 µM -41% | [12]; at 100.0 µM -62% | [13]; at 1.2 µM -18% | [13]; at 3.7 µM -7% | [13]; at 11.0 µM -16% | [13]; at 33.0 µM -18% | [13]; at 100.0 µM -8% | [14]; [16] 28% | [14]; [17] 32% | [14]; at 50.0 µM 26.9% | [15]; at 1.2 µM -19% | [15]; at 3.7 µM -5% | [15]; at 11.0 µM -1% | [15]; at 33.0 µM 9% | [15]; at 100.0 µM 38%
active: [8]; [17] 91% | [8]; at 50.0 µM 90.2% | [10]; [17] 86% | [11]; [17] 92% | [11]; at 50.0 µM 82.2%

O=c1ccc2ccccc2c2ccccc12
inactive: [1]; at 1.2 µM -49% | [1]; at 3.7 µM -33% | [1]; at 11.0 µM 52% | [2]; at 1.2 µM -17% | [2]; at 3.7 µM 18% | [3]; at 1.2 µM -4% | [3]; at 3.7 µM 13% | [3]; at 11.0 µM 46% | [4]; at 1.2 µM 3% | [4]; at 3.7 µM 21% | [5]; at 1.2 µM -13% | [5]; at 3.7 µM 7% | [5]; [16] -2% | [5]; at 11.0 µM 66% | [6]; at 1.2 µM -3% | [6]; at 3.7 µM 22%
active: [1]; at 33.0 µM 97% | [1]; at 100.0 µM 99% | [2]; at 11.0 µM 76% | [2]; at 33.0 µM 98% | [2]; at 100.0 µM 99% | [3]; at 33.0 µM 95% | [3]; at 100.0 µM 99% | [4]; at 11.0 µM 79% | [4]; at 33.0 µM 99% | [4]; at 100.0 µM 99% | [5]; at 33.0 µM 97% | [5]; [17] 98% | [5]; at 50.0 µM 90.9% | [5]; at 100.0 µM 97%
